Drawing on PubChem BioAssay (NCI), this text covers growth inhibition for 40 compounds.

This is part of a sample that, as a whole, favours compounds with a hit. Of some 79,000 tested, about 15% had one in any assay. A number with no mark means an inactive call. Active and inactive are the calls of the source. Rule as the data show it: active = growth inhibition above about 70%; inactive = the rest.

A short description of the first assay: NCI Yeast Anticancer Drug Screen. Data for the rad50 strain (AID 155).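 Also: 0% = growth of vehicle-only cultures of the same strain.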 As to conditions: S. cerevisiae rad50 strain growth inhibition; at 50.0 µM; hits give high values. In a few lines:
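Cells are treated with compound, grown, and their growth is then scored against vehicle-only cultures of the same repair-deficient yeast strain.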
Consider `CCc1cccc(C(C)CC)c1N=C(NC(=O)c1ccccc1C(=O)NC(=Nc1c(CC)cccc1C(C)CC)SC)SC` (stereo not given), for which the growth inhibition was -0.7%.

Turning to `Cc1cccc(-c2nnc3s/c(=C\c4ccc(N(C)C)cc4)c(=O)n23)c1`, the growth inhibition was -3.05%.

As to `CN(C)CC(C(N)=O)C(N)=O`, the growth inhibition is -26.1%.

With `CC1=Nc2ccccc2NC(C)(C)C1`, the growth inhibition was 30.1%.

On to `CCOC(=O)Cc1nc2ccccc2[nH]c1=O`, for which the growth inhibition is 25%.

In the case of `CCCCCOc1ccc2ccccc2c1`, the growth inhibition is -23.5%.

Regarding `CCOC(=O)Cc1nnc2n(-c3ccccc3)c(=O)c3ccccc3n12`, the growth inhibition is -23.6%.

Take `COc1cc(C(OC(C)=O)OC(C)=O)c(Cl)c(Cl)c1OC(C)=O`: the growth inhibition is 16.7%.

For `CCCCCCCCCCCCOc1ccc(Br)cc1`, the growth inhibition was 11.4%.

Turning to `Nc1nn(CC(O)CO)c(=O)s1` (stereo not given), the growth inhibition was 4.85%.

For `O=C1NC(=S)S/C1=C/C=C/c1ccccc1[N+](=O)[O-]`, the growth inhibition was 2.95%.

Regarding `COc1ccc(/C=C/C(=O)c2c(-c3ccccc3)nn(C)c(=O)c2N2CCCCC2)cc1`, the growth inhibition is 7.8%.

For `O=C(C[n+]1ccccc1)c1ccccc1`, the growth inhibition is 1.75%.

As for `O=C(CN1CCN(Cc2ccccc2)CC1)N1CCCn2c1nc1ccccc1c2=O`, the growth inhibition is -18.1%.

For `Clc1c2c(nc3ccccc13)CCCC2`, the growth inhibition is 19.3%.

Consider `CC[n+]1ccc(-c2ccccc2)o1`, for which the growth inhibition was 3.6%.

As for `O=c1cc(CO)oc2c3c(cc(O)c12)OCC(COC1OC(CO)C(O)C(O)C1O)=CC3` (stereo not given), the growth inhibition is -1.25%.

With `O=C1C2(CCCC13OC3c1ccccc1)OC2c1ccccc1` (stereo not given), the growth inhibition was -20.9%.

Turning to `c1ccc2cc(C3OCC4(CCC4)CO3)ccc2c1`, the growth inhibition was 11.6%.

`CC(=O)Oc1ccc2c(OC(C)=O)c(C)cc(OC(C)=O)c2c1`: the growth inhibition is 26.3%.

As for `CC(C)OC(=O)c1cccnc1`, the growth inhibition was 16.5%.

Take `O=C(CN1CCN(c2cccc(Cl)c2)CC1)N1CCc2c([nH]c3ccccc23)C1c1cccnc1` (stereo not given): the growth inhibition was -15.3%.

Take `COC(=O)[C@H]1N[C@@H](C(=O)OC)C23CCC[C@H]2CC[C@]1(C(OC)OC)C3`: the growth inhibition is -3.5%.

For the compound `CCCCC(CC)CO` (stereo not given), the growth inhibition was -12.4%.

Regarding `CSCCCO`, the growth inhibition is -12.8%.

Take `CCC(O)(Cc1ccccc1)C(C(=O)O)c1ccccc1` (stereo not given): the growth inhibition was -32%.

Turning to `C=CCc1cc(OC)ccc1O`, the growth inhibition is 22.3%.

Take `CCC(=O)OCCCC1CCCO1` (stereo not given): the growth inhibition was 7.85%.

On to `O=C(O)CCC(=O)Nc1cccc(C(F)(F)F)c1`, for which the growth inhibition was -5.9%.

`Cn1c(=O)c2c(nc3sc4ccccc4c(=O)n32)n(C)c1=O`: the growth inhibition is 19.2%.

In the case of `COc1ccc(/C=N/NC(=O)CCCCCCCCC(=O)N/N=C/c2ccc(OC)c(OC)c2)cc1OC`, the growth inhibition is -26.4%.

On to `Cc1cc(N(CCC#N)CCC#N)ccc1/C=C\C(=O)Nc1ccccc1`, for which the growth inhibition was 19.3%.

As for `COc1ccc(C(=O)c2ccccc2)c(O)c1OC`, the growth inhibition was -12.9%.

Consider `Cn1cnc2ncnc(Nc3ccc(Cl)cc3)c21`, for which the growth inhibition is 5.25%.

`CCOC(=O)C(C)(Cc1cccc2ccccc12)C(=O)OCC`: the growth inhibition was -33.6%.

Turning to `Oc1c(Cl)cc(N=Cc2ccc(N(CCCCl)CCCCl)cc2Cl)cc1Cl`, the growth inhibition was 84.6% (active).

In the case of `CCOC(=O)C[n+]1cccc(Br)c1`, the growth inhibition was -2.6%.

With `O=C(O)CNC(=O)c1cccc(Cl)c1`, the growth inhibition was 12.4%.

On to `CCN(CC)c1ccc(N=Nc2ccc([N+](=O)[O-])cc2OC(=O)/C=C/c2ccccc2)c(OC(=O)/C=C/c2ccccc2)c1`, for which the growth inhibition is -17.6%.

For the compound `O=C(O)c1ccnc(-c2ccc(Cl)cc2)c1`, the growth inhibition was 5.5%.

A further assay can be described thus: NCI Yeast Anticancer Drug Screen. Data for the mec2-1 strain (AID 157). As to conditions: S. cerevisiae mec2-1 strain, at 50.0 µM, hits give high values. The gist of the method:
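Strain: mec2-1 (DNA repair/cell cycle alteration). Compound exposure, then growth measured; inhibition expressed relative to vehicle.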
In the case of `CCc1cccc(C(C)CC)c1N=C(NC(=O)c1ccccc1C(=O)NC(=Nc1c(CC)cccc1C(C)CC)SC)SC` (stereo not given), the growth inhibition was -3.15%.

As for `Cc1cccc(-c2nnc3s/c(=C\c4ccc(N(C)C)cc4)c(=O)n23)c1`, the growth inhibition is 8.15%.

On to `CN(C)CC(C(N)=O)C(N)=O`, for which the growth inhibition is -18.8%.

For `CC1=Nc2ccccc2NC(C)(C)C1`, the growth inhibition was 23.4%.

On to `CCOC(=O)Cc1nc2ccccc2[nH]c1=O`, for which the growth inhibition is -11.7%.

As to `CCCCCOc1ccc2ccccc2c1`, the growth inhibition was -27.8%.

Turning to `CCOC(=O)Cc1nnc2n(-c3ccccc3)c(=O)c3ccccc3n12`, the growth inhibition was -15.3%.

Consider `COc1cc(C(OC(C)=O)OC(C)=O)c(Cl)c(Cl)c1OC(C)=O`, for which the growth inhibition is -2.25%.

Consider `CCCCCCCCCCCCOc1ccc(Br)cc1`, for which the growth inhibition is 9.25%.

Regarding `Nc1nn(CC(O)CO)c(=O)s1` (stereo not given), the growth inhibition is 15.7%.

Take `O=C1NC(=S)S/C1=C/C=C/c1ccccc1[N+](=O)[O-]`: the growth inhibition was 0.85%.

For `COc1ccc(/C=C/C(=O)c2c(-c3ccccc3)nn(C)c(=O)c2N2CCCCC2)cc1`, the growth inhibition is -8.5%.

As for `O=C(C[n+]1ccccc1)c1ccccc1`, the growth inhibition was -4.4%.

Take `O=C(CN1CCN(Cc2ccccc2)CC1)N1CCCn2c1nc1ccccc1c2=O`: the growth inhibition is -16.6%.

Consider `Clc1c2c(nc3ccccc13)CCCC2`, for which the growth inhibition is 50.9%.

Turning to `CC[n+]1ccc(-c2ccccc2)o1`, the growth inhibition is 13.1%.

`O=c1cc(CO)oc2c3c(cc(O)c12)OCC(COC1OC(CO)C(O)C(O)C1O)=CC3` (stereo not given): the growth inhibition is -8.75%.

For the compound `O=C1C2(CCCC13OC3c1ccccc1)OC2c1ccccc1` (stereo not given), the growth inhibition was -11.1%.

For the compound `c1ccc2cc(C3OCC4(CCC4)CO3)ccc2c1`, the growth inhibition was -1.35%.

In the case of `CC(=O)Oc1ccc2c(OC(C)=O)c(C)cc(OC(C)=O)c2c1`, the growth inhibition was 5.6%.

As for `CC(C)OC(=O)c1cccnc1`, the growth inhibition was 2.2%.

As for `O=C(CN1CCN(c2cccc(Cl)c2)CC1)N1CCc2c([nH]c3ccccc23)C1c1cccnc1` (stereo not given), the growth inhibition is -30.8%.

Regarding `COC(=O)[C@H]1N[C@@H](C(=O)OC)C23CCC[C@H]2CC[C@]1(C(OC)OC)C3`, the growth inhibition was 2.25%.

Regarding `CCCCC(CC)CO` (stereo not given), the growth inhibition was -25%.

On to `CSCCCO`, for which the growth inhibition is -20.6%.

On to `CCC(O)(Cc1ccccc1)C(C(=O)O)c1ccccc1` (stereo not given), for which the growth inhibition was -31.1%.

With `C=CCc1cc(OC)ccc1O`, the growth inhibition is 36.8%.

Consider `CCC(=O)OCCCC1CCCO1` (stereo not given), for which the growth inhibition was -0.55%.

For the compound `O=C(O)CCC(=O)Nc1cccc(C(F)(F)F)c1`, the growth inhibition was 3.4%.

For `Cn1c(=O)c2c(nc3sc4ccccc4c(=O)n32)n(C)c1=O`, the growth inhibition was -9.05%.

With `COc1ccc(/C=N/NC(=O)CCCCCCCCC(=O)N/N=C/c2ccc(OC)c(OC)c2)cc1OC`, the growth inhibition was -13.4%.

`Cc1cc(N(CCC#N)CCC#N)ccc1/C=C\C(=O)Nc1ccccc1`: the growth inhibition is 16.3%.

On to `COc1ccc(C(=O)c2ccccc2)c(O)c1OC`, for which the growth inhibition was -5.95%.

In the case of `Cn1cnc2ncnc(Nc3ccc(Cl)cc3)c21`, the growth inhibition is -16%.

Consider `CCOC(=O)C(C)(Cc1cccc2ccccc12)C(=O)OCC`, for which the growth inhibition was -19.3%.

Take `Oc1c(Cl)cc(N=Cc2ccc(N(CCCCl)CCCCl)cc2Cl)cc1Cl`: the growth inhibition was 41%.

`CCOC(=O)C[n+]1cccc(Br)c1`: the growth inhibition is 6.45%.

As for `O=C(O)CNC(=O)c1cccc(Cl)c1`, the growth inhibition is 12.3%.

For the compound `CCN(CC)c1ccc(N=Nc2ccc([N+](=O)[O-])cc2OC(=O)/C=C/c2ccccc2)c(OC(=O)/C=C/c2ccccc2)c1`, the growth inhibition is -47.9%.

For the compound `O=C(O)c1ccnc(-c2ccc(Cl)cc2)c1`, the growth inhibition is 5.75%.
